From PubChem BioAssay (Tox21) come the findings set out here.

“And” between values parts separate entries of the source, which are not always exact repeats. Identical values can stand only once. Results filed as inconclusive are left out. Values without a mark were called inactive. The source made the active and inactive calls. Calls follow the shape of the dose curve; as a rule, active = well fitted cell-killing curve with a large enough effect in the repeat runs; inconclusive = weak or mixed curves, or effect the other way; inactive = flat fitted curve, though single readings scatter.
% is scaled to controls: 0 for no effect and ±100 for the full control effect; potency is read from the fitted curve at half-maximal effect.

A short description of the assay: Caspase-3/7 induction in HepG2 cells by small molecules, qHTS cell viability counter screen (AID 1346981). Also: nearly all actives have a fitted effect of over 30% in size. As to conditions: CellTiter-Fluor fluorescence, 17 h; series mostly up to 92.4 µM; activity change, negative = cytotoxicity: at the top concentration. From the text:
U.S. Tox21 Program National Center for Advancing Translational Sciences [NCATS] NIH Chemical Genomics Center [NCGC] U.S. Environmental Protection Agency [EPA] National Institutes of Environmental Health Sciences [NIEHS] National Toxicology Program [NTP] U.S. Food and Drug Administration [FDA] Tox21 Assay Overview: Apoptosis is a process of programmed cell death and plays a central role in the development of multicellular organisms. It is a highly regulated process and induces cell death by activating caspases, which are the members of cysteine aspartic acid-specific protease (caspase) family. Caspases involved in apoptosis are classified by their mechanism of action as initiator caspases (caspase-2, -8, -9 and -10) and executioner caspases (caspase-3, -6, and -7). Inhibition of apoptosis results in number of cancers, autoimmune diseases, inflammatory diseases and viral infection. To identify small molecule compounds that induce apoptosis, a homogeneous, luminescent Caspase-Glo 3/7 assay was used. Wild type HepG2 cells were used to screen Tox21 libraries for identifying caspase-3/7 activity inducers. Also cytotoxicity of the compounds was tested in parallel by measuring the cell viability using CellTiter-Fluor assay system in the same wells.
Tox21 Assay Protocol Summary: HepG2 cells were dispensed at 2,000 per well in 5uL of culture medium into white solid bottom 1536-well plates (Corning Life Sciences, Corning, NY) using a Multidrop Combi (Thermo Scientific, Waltham, MA) dispenser. The assay plates were incubated at 37 C and 5% CO2 for 5hr, and then 23nL of compounds dissolved in DMSO and positive control were transferred using a Pintool station ([…], San Diego, CA). The assay plates were incubated at 37C and 5% CO2 for 17hr. For cytotoxicity read, after 16hr incubation at 37C, 1uL CellTiter-Fluor reagent (Promega Corporation, Madison, WI) was added to each well of the assay plates using Flying Reagent Dispenser (FRD, Aurora Discovery, San Diego, CA). After 1hr incubation at 37C and 5% CO2, the fluorescence signal was quantified using a ViewLux plate reader (PerkinElmer, Shelton, CT).
In general terms: Quantitative high-throughput screening tests each substance at several concentrations.
Take `CC1(C)[C@H](C(=O)O[C@H](C#N)c2cccc(Oc3ccccc3)c2)[C@@H]1/C=C(\Cl)C(F)(F)F`: the “activity change, negative = cytotoxicity” value is -2.75%.
Still for that read-out and setting: the result for `Cc1cc(C)cc(OP(=O)(Oc2cc(C)cc(C)c2)Oc2cc(C)cc(C)c2)c1` reads 5.13%; that for `Cc1c(Cl)c(=O)oc2cc(OP(=O)(OCCCl)OCCCl)ccc12`, 8.22% [at 42.5 µM].
For the compound `CN(C)C(=S)[S-].CN(C)C(=S)[S-].[Cu+2]`, the Potency is 7.45 µM (active).
As for `Cc1cc(Cl)ccc1O[C@H](C)C(=O)O`, the “activity change, negative = cytotoxicity” value is 7.28%.
The same measure, in the same setting: the result for `CCOP(=S)(OCC)SCCS(=O)(=O)CC` reads -1.84%.
On the same count and under the same terms, the result for `CC(=O)[O-].[Tl+]` reads -35%; that for `CC(=O)c1ccc(-c2ccccc2)cc1`, -6.26%.
In the case of `COC12CC[C@@]3(C[C@@H]1C(C)(O)C(C)(C)C)[C@H]1Cc4ccc(O)c5c4[C@@]3(CCN1CC1CC1)[C@H]2O5` (stereo not given in full), the Potency was 68.1 µM (active).
As for `c1ccc(OCC2CO2)cc1` (stereo not given), the “activity change, negative = cytotoxicity” value was 9.47%.
Regarding `CCCCCCCCCCCCCCCC[n+]1ccccc1`, the Potency was 63.9 µM (active) and 61.1 µM (active) and 26.9 µM (active).
For `CCCCCCCCCBr`, the “activity change, negative = cytotoxicity” value was -1.01%.
Regarding `C[C@@H]1CC[C@@]2(OC1)O[C@H]1[C@@H](O)[C@H]3[C@@H]4CC[C@H]5C[C@@H](O[C@@H]6O[C@H](CO)[C@H](O[C@@H]7O[C@H](CO)[C@@H](O)[C@H](O[C@@H]8OC[C@@H](O)[C@H](O)[C@H]8O)[C@H]7O[C@@H]7O[C@H](CO)[C@@H](O)[C@H](O[C@@H]8O[C@H](CO)[C@@H](O)[C@H](O)[C@H]8O)[C@H]7O)[C@H](O)[C@H]6O)[C@H](O)C[C@]5(C)[C@H]4CC[C@]3(C)[C@H]1[C@@H]2C`, the Potency was 36.5 µM (active).
Regarding `Oc1ccc(I)cc1`, the “activity change, negative = cytotoxicity” value is 7.15%.
With `N#CNC#N`, the “activity change, negative = cytotoxicity” value is -4.21%.
With `O=[N+]([O-])c1ccc2ccc3cccc4ccc1c2c34`, the Potency was 27.3 µM (active).
The same measure, in the same setting: the result for `C[C@H]1CC[C@@H]2[C@@H](C)[C@H]3[C@H](C[C@H]4[C@@H]5CC=C6CC(O[C@@H]7O[C@H](CO)[C@H](O)[C@H](O[C@@H]8O[C@H](CO)[C@@H](O)[C@H](O)[C@H]8O)[C@H]7O[C@H]7O[C@@H](C)[C@H](O)[C@@H](O)[C@H]7O)CC[C@]6(C)[C@H]5CC[C@]34C)N2C1` (stereo not given in full) reads 31.6 µM (active).
Regarding `C=COCCCl`, the “activity change, negative = cytotoxicity” value is 5.36%.
Same read-out and setting: the result for `OC(Cc1ccccc1Cl)(Cn1cncn1)C1(Cl)CC1` (stereo not given) reads -1.5%.
Regarding `CC(=O)[O-].CC(=O)[O-].O.O.[Cd+2]`, the Potency was 67.6 µM (active).
With `CCCCCCCCCCCCCCC(Br)C(=O)O` (stereo not given), the “activity change, negative = cytotoxicity” value is 1.05%.
The same measure, in the same setting: the result for `Clc1ccc(Oc2ccccc2)cc1` reads 0.171%; that for `O=C(Cl)c1ccc(Cl)cc1`, 11.1%.
Still for that read-out and setting: the result for `COc1ccc(OC)c(C=O)c1` reads 5.22%; that for `O=C(CBr)c1ccc(O)cc1`, 10.2%.
Consider `O=C1C=CC(=O)c2ccccc21`, for which the Potency was 61.1 µM (active).
Turning to `Cc1cc(C)c(C2=C(OC(=O)CC(C)(C)C)C3(CCCC3)OC2=O)c(C)c1`, the “activity change, negative = cytotoxicity” value was 1.59%.
On the same count and under the same terms, the result for `Clc1ccc(C(Cl)(Cl)Cl)c(Cl)c1` reads 3.7%.
As for `CCc1nn(C)c(C(=O)NCc2ccc(C(C)(C)C)cc2)c1Cl`, the Potency was 34.4 µM (active).
As to `CC(=[OH+])/C=C(/C)[O-].CC(=[OH+])/C=C(\C)[O-].CC(=[OH+])/C=C(\C)[O-].[Al]`, the “activity change, negative = cytotoxicity” value was -1.38%.
Consider `ClC(Cl)=C(Cl)Cl`, for which the “activity change, negative = cytotoxicity” value is -0.359%.
In the case of `COc1cc(N)c(Cl)cc1C(=O)NC1CN2CCC1CC2` (stereo not given), the “activity change, negative = cytotoxicity” value is -1.18% [at 42.5 µM].
Take `CCCN(CCC)c1c([N+](=O)[O-])cc(S(N)(=O)=O)cc1[N+](=O)[O-]`: the Potency is 57.7 µM (active).
For the compound `COS(=O)(=O)c1ccc(C)cc1`, the “activity change, negative = cytotoxicity” value was -4.66%.
As for `CC(C)(c1ccc(O)c(-c2ccccc2)c1)c1ccc(O)c(-c2ccccc2)c1`, the Potency is 61.1 µM (active).
Turning to `CN(C)CCc1c[nH]c2cccc(O)c12`, the “activity change, negative = cytotoxicity” value is -4.7%.
The same measure, in the same setting: the result for `NC(=O)c1ccc(N)nc1` reads -2.09%; that for `CC(=O)OC1(c2ccccc2)CCN(CCc2ccccc2)CC1`, -8.35%.
Turning to `O=C(Nc1ccc2[nH]ccc2c1)c1cc2cc(F)ccc2n1Cc1cccc(F)c1`, the Potency was 61.1 µM (active).
With `CCC(C)(C)C(=O)OC1=C(c2ccc(Cl)cc2Cl)C(=O)OC12CCCCC2`, the “activity change, negative = cytotoxicity” value is 2.29%.
